This is a sample that favours compounds with a hit; in the whole collection about 0.88% have one here.
TRHR enhancer-1: allosterically enhances the human TRH receptor. P34981. enhancement, % at 2 µM. TRHR cells, fluo-8 calcium fluorescence, EC20 TRH enhancement. 360,000 compounds, 0.66% hits; in the data active = enhancement above about 30%; also: 0% is about no effect
Target sequence (P34981 whole entry, looked up): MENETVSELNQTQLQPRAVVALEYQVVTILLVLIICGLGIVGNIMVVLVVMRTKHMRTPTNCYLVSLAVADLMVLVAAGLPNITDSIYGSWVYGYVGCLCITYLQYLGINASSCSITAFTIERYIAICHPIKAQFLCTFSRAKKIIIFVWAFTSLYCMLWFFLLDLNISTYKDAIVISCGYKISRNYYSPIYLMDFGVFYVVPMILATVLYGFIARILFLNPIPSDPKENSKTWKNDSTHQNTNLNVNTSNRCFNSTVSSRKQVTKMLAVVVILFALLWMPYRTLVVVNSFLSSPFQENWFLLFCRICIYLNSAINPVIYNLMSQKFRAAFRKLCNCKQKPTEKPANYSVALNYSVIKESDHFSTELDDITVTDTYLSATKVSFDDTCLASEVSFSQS
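TRHR-expressing cells loaded with fluo-8 calcium dye were read kinetically (ex 480/em 530) during compound addition, then stimulated with an EC20 of TRH (10 nM final). Enhancement of the Gq-mediated intracellular calcium response was scored.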
TRHR agonist-1: activates the human TRH receptor; P34981; TRHR cells, calcium flux fluo-8, FDSS agonist mode; activation, % at 2 µM; 360,000 compounds, 0.18% hits; AID 493084; in the data active = activation above about 30%; also: 0% is about no effect
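Steps: seed TRHR cells overnight; add fluo-8 no-wash Ca dye, RT 30 min–1.5 h; record 10 s baseline; pin-transfer compounds; monitor fluorescence 1 cycle/s for the agonist window. Calcium increases flag candidate agonists.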
IL2 activator: activators of IL-2; IL-2 activation reporter assay, cell-based qHTS; stimulated with anti-CD3/CD4/CD28 beads; in transgenic mouse T cells; 360,000 compounds, 0.065% hits; activation, % (series mostly up to about 46 µM); in the data active = activation above about 50%; inconclusive = mostly about 30% to 49%; also: 0% is about no effect
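Unstimulated transgenic mouse T cells; 60-min compound exposure; bead-based TCR/CD4/CD28 stimulation; 18 h culture, 37 degrees C; dual fluorescence (EGFP, DsRed) plate cytometry.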
MBNL1 CUG block: MBNL1-poly(CUG) RNA binding inhibition | Q9NR56 | TR-FRET MBNL1-His/biotin-(CUG)12 binding, 665/545 ratio | Potency, µM (highest dose often 57.5 µM), inactives show at the highest dose activity change, negative = inhibition, usual class: inhibitors | 280,000 compounds, 0.036% hits; active = well fitted inhibition curve with a large enough effect in the signal ratio, with a control signal flat, not every such curve was filed as active; inconclusive = small, poorly fitted or top-dose-only effect, or effect the other way, or a change in a side signal; inactive = no such curve, though single readings can be large or run the other way; the % refers to the signal ratio; also: potency is read from the fitted curve at half-maximal effect; % is scaled to controls: 0 for no effect and ±100 for the full control effect
Target sequence (Q9NR56 whole entry, looked up): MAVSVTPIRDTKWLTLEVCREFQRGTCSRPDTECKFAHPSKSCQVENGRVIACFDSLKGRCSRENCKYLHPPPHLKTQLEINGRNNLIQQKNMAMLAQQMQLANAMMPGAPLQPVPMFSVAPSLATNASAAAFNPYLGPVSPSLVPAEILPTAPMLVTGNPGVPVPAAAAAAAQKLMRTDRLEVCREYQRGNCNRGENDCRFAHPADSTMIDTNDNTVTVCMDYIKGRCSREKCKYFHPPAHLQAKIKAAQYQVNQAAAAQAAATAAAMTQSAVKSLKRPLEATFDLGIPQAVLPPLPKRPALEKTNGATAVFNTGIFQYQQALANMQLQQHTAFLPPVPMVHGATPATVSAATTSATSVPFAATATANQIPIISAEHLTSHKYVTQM
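Inhibition of protein-RNA binding appears as loss of TR-FRET between terbium anti-His antibody on MBNL1-His and streptavidin-XL665 on biotin-(CUG)12. Activity is normalized to buffer-only and uninhibited-complex controls.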
CBFb RUNX1 block: CBF-beta/RUNX1 interaction disruption. Q01196+Q13951. AlphaScreen CBFb-His/RUNX1-biotin binding, biochemical. Potency, µM (top dose mostly 59.8 µM), for inactives: at the highest dose activity, negative = inhibition, hits mostly inhibitors. 230,000 tested, under 10 active. AID 1477; also: % of control where 0% means no effect
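Proteins preincubated together for 20 min at RT before compound addition; 15 min later, nickel and streptavidin beads were added and left 90 min prior to AlphaScreen measurement.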
Epigenetic derep: regulators of epigenetic silencing causing reporter derepression in mouse cells; murine LDR cells, GFP reporter derepression, 30 h; Potency, µM (top dose mostly 53.9 µM), inactives show at the top dose GFP activation, hits mostly activators; 280,000 compounds, 0.2% hits; also: potency is read from the fitted curve at half-maximal effect; % of control where 0% means no effect; nearly all actives have a fitted effect of over 60% in size
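Reporter derepression read as number of fluorescent GFP-positive objects, 20-120 um in size, counted by laser-scanning cytometer. Mouse LDR line with an epigenetically silenced CMV-GFP locus; compound incubation 30 h, 37 C.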
TRHR enhancer-2: human TRH receptor allosteric enhancement confirmation | TRH receptor cell assay, enhancer confirmation qHTS | AID 493076 | shares compounds with TRHR enhancer-1 | 970 tested, under 10 active | activity change, negative = inhibition, % at 46.1 µM;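 also: compound effect scored on response to added TRH at EC20 of 10 nM; 0% is about no effect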
TRHR agonist-2: human TRH receptor agonism confirmation; shares compounds with TRHR enhancer-1; TRHR-expressing cells, agonist activation read-out; Potency, µM (titrated, usually from 46.1 µM), for inactives: at the highest dose activation, most hits filed as activators; 970 compounds, 8% hits; AID 493078; also: potency is read from the fitted curve at half-maximal effect; 0% is about no effect; nearly all actives have a fitted effect of over 75% in size
* hit, by the source's call. Unless noted, calls follow the shape of the dose curve; as a rule, active = well fitted curve in the direction sought with a large enough effect; inconclusive = small, poorly fitted or top-dose-only effect, or another doubt; inactive = no such curve, though single readings can be large; an effect the other way counts as inactive or inconclusive.

What do the screens show for `COc1ccccc1CNC(=O)C1CCCN(C(=O)c2cnn(-c3ccc(F)cc3)c2-n2cccc2)C1` (stereo unspecified)?
TRHR enhancer-1: -8; TRHR agonist-1: -1; Epigenetic derep: -1%

How did CCOC(=O)c1[nH]c2ccc(F)cc2c1NC(=O)CN1CCc2cc(OC)c(OC)cc2C1 do in these assays?
TRHR enhancer-1: 43*; TRHR agonist-1: 0; MBNL1 CUG block: 14%; CBFb RUNX1 block: -16%; Epigenetic derep: -1%; TRHR enhancer-2: 3; TRHR agonist-2: 0%

What do the screens show for `O=C(OC1Cc2c(O)cc(O)cc2OC1c1cc(O)c(=O)c2c(O)c(O)cc(C3Oc4cc(O)cc(O)c4CC3OC(=O)c3cc(O)c(O)c(O)c3)c2c1)c1cc(O)c(O)c(O)c1` (stereo unspecified)?
Epigenetic derep: 0%

What do the screens show for `Cc1cc(C)cc(OCC(=O)Nc2ccc(-c3nc4ccccc4o3)cc2)c1`?
TRHR enhancer-1: -4; TRHR agonist-1: 2; Epigenetic derep: inconclusive

What do the screens show for `COc1cccc(NC(=O)Cc2csc(COc3cccc(C)c3)n2)c1`?
TRHR enhancer-1: 2; TRHR agonist-1: -1; Epigenetic derep: -3%

How did O=C(CN1CCC(C(=O)c2ccc3c(c2)OCCO3)CC1)Nc1ccccc1F do in these assays?
TRHR enhancer-1: 48*; TRHR agonist-1: 0; IL2 activator: -2; MBNL1 CUG block: 4%; TRHR enhancer-2: -9; TRHR agonist-2: 1%

What do the screens show for `COc1ccccc1N1CCN(C(=O)CSc2nc3ccccc3nc2N2CCC(C)CC2)CC1`?
TRHR enhancer-1: 54*; TRHR agonist-1: 0; IL2 activator: 0; MBNL1 CUG block: 16%; TRHR enhancer-2: -4; TRHR agonist-2: 0%

What do the screens show for `Cc1ccc(-n2nnc(-c3nc(-c4cccs4)no3)c2N)cc1C`?
TRHR enhancer-1: -5; TRHR agonist-1: 1; Epigenetic derep: 4%

What do the screens show for `CCOC(=O)Cn1c(=O)c(F)cn(Cc2ccc(OC)c([N+](=O)[O-])c2)c1=O`?
TRHR enhancer-1: 67*; TRHR agonist-1: 1; IL2 activator: -1; MBNL1 CUG block: inconclusive; TRHR enhancer-2: -3; TRHR agonist-2: -1%

Results for Cc1ccc(NC(=O)CN2CCc3ccccc3C2)cc1S(=O)(=O)N(C)C ?
TRHR enhancer-1: 58*; TRHR agonist-1: 0; IL2 activator: 0; MBNL1 CUG block: 0%; CBFb RUNX1 block: 1%; Epigenetic derep: -4%; TRHR enhancer-2: -4; TRHR agonist-2: 0%

Results for O=C(CSc1nc2ccccc2s1)N1c2ccccc2Sc2ccc(C(F)(F)F)cc21 ?
TRHR enhancer-1: 58*; TRHR agonist-1: 2; IL2 activator: -2; MBNL1 CUG block: -3%; CBFb RUNX1 block: 5%; Epigenetic derep: -1%; TRHR enhancer-2: -6; TRHR agonist-2: 3%

Results for COc1ccc2[nH]c(O)c(N=NC(=N)N)c2c1 ?
TRHR enhancer-1: 62*; TRHR agonist-1: 1; IL2 activator: 1; CBFb RUNX1 block: 7%; Epigenetic derep: 2%; TRHR enhancer-2: 2; TRHR agonist-2: -1%

Results for CC1=Nc2ccccc2/C1=C/c1sc(=S)n(-c2cccc(C(=O)O)c2)c1O ?
TRHR enhancer-1: -6; TRHR agonist-1: 29; IL2 activator: 20; MBNL1 CUG block: 14%; CBFb RUNX1 block: inconclusive; Epigenetic derep: -3%; TRHR enhancer-2: 2; TRHR agonist-2: 21µM*

How did N#C/C(=C\c1ccc(N2CCOCC2)o1)C(=O)NCCc1ccccc1 do in these assays?
TRHR enhancer-1: 7; TRHR agonist-1: 58*; IL2 activator: 14; MBNL1 CUG block: inconclusive; CBFb RUNX1 block: -6%; Epigenetic derep: -2%; TRHR enhancer-2: 3; TRHR agonist-2: 18µM*

What do the screens show for `COC(=O)COc1ccc(S(=O)(=O)Nc2cc([N+](=O)[O-])ccc2C)cc1`?
TRHR enhancer-1: 45*; TRHR agonist-1: 0; IL2 activator: 0; MBNL1 CUG block: 26%; CBFb RUNX1 block: -4%; Epigenetic derep: 2%; TRHR enhancer-2: 4; TRHR agonist-2: -1%

How did Cc1ccc(N2CCN(C(=O)c3ccccc3)CC2)c(C)c1 do in these assays?
TRHR enhancer-1: 0; TRHR agonist-1: 1; IL2 activator: -2; MBNL1 CUG block: 8%; CBFb RUNX1 block: 3%; Epigenetic derep: -1%

Results for O=C(N/N=C/c1ccccc1)C1CCCN1C(=O)c1cc([N+](=O)[O-])cc([N+](=O)[O-])c1 (stereo unspecified) ?
TRHR enhancer-1: 19; TRHR agonist-1: 0; IL2 activator: 1; MBNL1 CUG block: inconclusive

How did COc1cccc(NC(=O)CCN2CCOCC2)c1 do in these assays?
TRHR enhancer-1: 62*; TRHR agonist-1: 0; IL2 activator: 1; MBNL1 CUG block: 0%; TRHR enhancer-2: -3; TRHR agonist-2: 7%

What do the screens show for `Cc1cc(C(=O)COC(=O)c2cc(O)c3ccccc3c2O)c(C)n1CC1CCCO1` (stereo unspecified)?
TRHR enhancer-1: 47*; TRHR agonist-1: 1; IL2 activator: 1; MBNL1 CUG block: inconclusive; CBFb RUNX1 block: inconclusive; Epigenetic derep: 1%; TRHR enhancer-2: -3; TRHR agonist-2: 0%

Results for COc1ccccc1CNS(=O)(=O)c1cc(C(=O)Nc2cccc(C(F)(F)F)c2)ccc1F ?
TRHR enhancer-1: -19; TRHR agonist-1: 0; Epigenetic derep: 1%

How did CC(C)c1ccc(N(CC(=O)NCCCN2CCOCC2)S(=O)(=O)c2ccccc2)cc1 do in these assays?
TRHR enhancer-1: 48*; TRHR agonist-1: 0; IL2 activator: 0; TRHR enhancer-2: -2; TRHR agonist-2: 2%

Results for CCCn1c(=O)c2sccc2n2c(CCCC(=O)NC3CCCCC3)nnc12 ?
TRHR enhancer-1: 0; TRHR agonist-1: 0; Epigenetic derep: 14%

How did Brc1ccc(/C=N/Nc2ccc3ccccc3n2)cc1 do in these assays?
TRHR enhancer-1: 51*; TRHR agonist-1: 0; IL2 activator: 9; MBNL1 CUG block: 8%; CBFb RUNX1 block: -1%; Epigenetic derep: -2%; TRHR enhancer-2: 4; TRHR agonist-2: 1%

How did COc1ccc(-n2c(O)c(C=Nc3ccccc3)c3ccccc3c2=O)cc1 do in these assays?
TRHR enhancer-1: -1; TRHR agonist-1: 0; IL2 activator: 0; MBNL1 CUG block: -1%; CBFb RUNX1 block: 4%; Epigenetic derep: 5%

How did Cc1cc(C)c2c3c(c(-c4ccccc4)n2n1)c(=O)n(C)c(=O)n3C do in these assays?
IL2 activator: -1

Bioassay records: PubChem, National Center for Advancing Translational Sciences (NCATS)
